The results in this text go back to the supplement of paper PMC3334620.

The full ranking holds about 33,000 sequences; the median of “E-score (-0.5 to 0.5)” is about -0.054, and the highest 2% start at about 0.35. Shown is part of a subset that was picked to be rich in the highest values.

This test deals with T1, Stb5 (UniProt P38699).
T1 sequence: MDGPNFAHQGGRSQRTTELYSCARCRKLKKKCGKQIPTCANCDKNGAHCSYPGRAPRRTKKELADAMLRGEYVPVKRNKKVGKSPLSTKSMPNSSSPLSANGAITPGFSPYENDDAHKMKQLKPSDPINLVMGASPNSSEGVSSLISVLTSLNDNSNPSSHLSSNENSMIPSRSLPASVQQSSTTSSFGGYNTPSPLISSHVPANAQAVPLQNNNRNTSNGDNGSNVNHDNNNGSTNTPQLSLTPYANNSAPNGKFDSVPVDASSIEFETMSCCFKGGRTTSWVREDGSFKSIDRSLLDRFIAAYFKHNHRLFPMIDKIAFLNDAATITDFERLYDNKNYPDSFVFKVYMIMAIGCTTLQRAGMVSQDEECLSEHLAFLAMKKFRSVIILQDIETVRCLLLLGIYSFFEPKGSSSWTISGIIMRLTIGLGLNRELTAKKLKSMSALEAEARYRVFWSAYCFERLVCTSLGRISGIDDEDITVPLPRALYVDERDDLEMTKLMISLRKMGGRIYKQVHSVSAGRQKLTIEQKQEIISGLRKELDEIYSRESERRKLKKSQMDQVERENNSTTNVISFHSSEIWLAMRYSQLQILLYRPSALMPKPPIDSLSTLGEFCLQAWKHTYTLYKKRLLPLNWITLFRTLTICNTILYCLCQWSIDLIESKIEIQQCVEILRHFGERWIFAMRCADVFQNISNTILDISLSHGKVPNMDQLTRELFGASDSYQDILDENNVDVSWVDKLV
In words: PBM E-score (8-mer binding enrichment) (E-score (-0.5 to 0.5)); higher = stronger / more preferred TF binding. The conditions noted are these: protein concentration: 200 nM; construct: GST-full length. The essentials:
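E-scores (a modified Wilcoxon-Mann-Whitney statistic) were assigned by the Universal PBM Analysis Suite to every ungapped eight-base word pooled with its reverse complement. The input came from universal all-10-mer Agilent arrays made double-stranded by primer extension and probed with GST-tagged yeast transcription factors at about 100-200 nM. Fluorescent anti-GST detected bound protein, and masliner normalised the scans.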
With GTTTTCGA, the “PBM E-score” value stood at -0.115.

On to ATAACGCC, for which the “PBM E-score” value amounted to 0.359.

On to ACGGTGAG, for which the “PBM E-score” value is 0.141.

On to CCGATACA, for which the “PBM E-score” value was found to be 0.28.

As for AGTAAAGA, the “PBM E-score” value is 0.143.

In the case of AACTAGCA, the “PBM E-score” value was -0.134.

For ATAGAGTG, the “PBM E-score” value is -0.054.

As to CATGTGCC, the “PBM E-score” value stood at -0.177.

Turning to CGACGGAA, the “PBM E-score” value was 0.262.

In the case of ATCCGACA, the “PBM E-score” value is 0.283.

Regarding GGGTAATA, the “PBM E-score” value came out at 0.143.

For the sequence GGGTACCA, the “PBM E-score” value is -0.157.

As for GCCGCGCC, the “PBM E-score” value was determined as 0.221.

Regarding GCCGCCGA, the “PBM E-score” value was determined as 0.329.

Turning to CCCCCCCG, the “PBM E-score” value was -0.255.

Consider AACACCGG, for which the “PBM E-score” value came out at 0.474.

Take GGGGTGAC: the “PBM E-score” value stood at 0.0132.

For GAGCGGCA, the “PBM E-score” value stood at 0.357.

Regarding GGTGATAC, the “PBM E-score” value was determined as 0.369.

For CTCGGGGA, the “PBM E-score” value was determined as 0.0793.

As for CCGCCCGC, the “PBM E-score” value came to 0.362.

For the sequence AACGGAGC, the “PBM E-score” value is 0.242.

For the sequence CGTGTTAG, the “PBM E-score” value worked out at 0.0849.

TGCTGCAA: the “PBM E-score” value came out at -0.177.

As to AGCTCCTG, the “PBM E-score” value was -0.18.

As to ACCGCCGT, the “PBM E-score” value is 0.38.

Consider ACCCCCCA, for which the “PBM E-score” value was -0.204.

On to AACCCCGT, for which the “PBM E-score” value was found to be 0.448.

Turning to AGAAAGAC, the “PBM E-score” value was -0.0525.

In the case of CTGATAGA, the “PBM E-score” value was -0.0917.

With GTTTCTAA, the “PBM E-score” value stood at 0.0616.

In the case of CACACCAC, the “PBM E-score” value came out at -0.199.

In the case of ACAGCACT, the “PBM E-score” value was found to be -0.196.

On to CTCCTCTC, for which the “PBM E-score” value is -0.308.

CGGACCAC: the “PBM E-score” value was 0.134.

Turning to CAGTTATG, the “PBM E-score” value is 0.143.

GTACCGAA: the “PBM E-score” value is 0.145.

Regarding ACACACCG, the “PBM E-score” value was found to be 0.372.

For ACGTCCGA, the “PBM E-score” value was 0.333.

Take CGGGTCTA: the “PBM E-score” value was found to be 0.412.

In the case of CCGCGCGC, the “PBM E-score” value was 0.281.

For CCTCCGCC, the “PBM E-score” value is 0.223.

Turning to GAAGCCGC, the “PBM E-score” value is 0.202.

On to GAATCTCA, for which the “PBM E-score” value is -0.131.

As to ACCGGACA, the “PBM E-score” value was found to be 0.321.

ACACCTCC: the “PBM E-score” value was 0.0978.

Consider AATACTCC, for which the “PBM E-score” value was 0.173.

On to AAAGCTCG, for which the “PBM E-score” value is -0.16.

In the case of AACCCCAA, the “PBM E-score” value is -0.0237.

Turning to AGCACCTG, the “PBM E-score” value was -0.14.

Turning to CACCGGTC, the “PBM E-score” value came to 0.337.

CGGAGACA: the “PBM E-score” value was found to be 0.398.

Consider CCCGACAG, for which the “PBM E-score” value was 0.305.

For the sequence ACGGGCAC, the “PBM E-score” value was 0.105.

Take ACGCGGCA: the “PBM E-score” value was 0.189.
